The record followed here is ChEMBL document CHEMBL4513216, “Probing the Open Global Health Chemical Diversity Library for Multistage-Active Starting Points for Next-Generation Antimalarials” (ACS Infect Dis, 2020).

The campaign covered roughly 69,000 compounds. About 8,600 (12%) showed an effect of 50% or more. The sample holds strong results, similar compounds and a random draw of the others, so the mix is not that of the screen.

This experiment has as its system Plasmodium berghei. As to the kind of experiment: Screen against P. berghei liver stage (PbLuc), transformed with Luciferase, at 10uM. Format: functional, HepG2. The settings on record: tested at 10 uM.
Turning to `CCn1cc(CN2CCC(O)(Cn3nc(C)ccc3=O)CC2)cn1`, the INHIBITION is 6.32%.

`CCOCC(=O)Nc1ncn(Cc2cccc(Br)c2)n1`: the INHIBITION was 61.8%.

For `Cc1ncc(C(=O)NCCNc2ncccc2C#N)s1`, the INHIBITION is on record as -0.113%.

For `COc1cccc(OC)c1C(=O)N1CC(=O)N(C2CCC2)CC(O)C1` (stereo not given), the INHIBITION amounted to 4.82%.

On to `Cc1ccc(NC2CCN(C(=O)C(C(C)C)n3cncn3)CC2)nn1` (stereo not given), for which the INHIBITION stood at 31.2%.

Regarding `COc1ccc(C(=O)N2CCOCC2c2[nH]ncc2C)cc1F` (stereo not given), the INHIBITION is recorded as 3.75%.

On to `CCOc1cc(CNC(=O)CNC(=O)CC2CCCCC2)ccn1`, for which the INHIBITION stood at 6.23%.

Regarding `CC1=N[C@@]2(CC[C@@H]3CN(Cc4ccccc4C)C[C@@H]32)C(=O)N1CC1CC1`, the INHIBITION was 28.4%.

Consider `COc1ccccc1N1CCN(C(=O)Cn2nccc2C)CC1(C)C`, for which the INHIBITION was -56.6%.

For the molecule `CCCC(=O)n1ccn(S(=O)(=O)c2ccc(C)cc2)c1=O`, the INHIBITION was determined as 5.18%.

`O=C(c1cccc(NCCOc2ccc(F)cc2)c1)N1CCOCC1`: the INHIBITION was 10.6%.

For the molecule `COc1cccc(CCC(=O)N2CCN(CC(C)(C)O)CC2)c1`, the INHIBITION was 4.3%.

As to `CCCN(C)CC1CCN(c2ccc(Br)c(C)n2)C1` (stereo not given), the INHIBITION is recorded as 74.8%.

In the case of `COCCN1CCCc2sc(C(=O)N3CCCN(C)CC3)nc21`, the INHIBITION came out at 5.36%.

Consider `CC(=O)N1CCN([C@@H]2CN(C(=O)c3ccccc3)C[C@H]2O)CC1`, for which the INHIBITION amounted to 11.8%.

With `CC(C)N1CCC(Cc2cncc(-c3cc(F)ccc3C(=O)O)n2)C1` (stereo not given), the INHIBITION stood at 35.2%.

Turning to `Cc1ncccc1CNCC1CCc2nnc(C(C)C)n2C1` (stereo not given), the INHIBITION is given as 29.8%.

As for `CC(C(=O)NCc1ccc(N2CCN(C)CC2)nc1)n1cccn1` (stereo not given), the INHIBITION is 2.243%.

Consider `CCn1cc(CN2CCCN(C(=O)c3ccco3)CC2)cn1`, for which the INHIBITION worked out at -61.4%.

Turning to `N#Cc1c(F)cccc1N1CCCC(C(=O)Nc2nccs2)C1` (stereo not given), the INHIBITION is -1.85%.

Consider `O=C(C1CCOCC1)N1CCOC(CC2CCCCC2)C1` (stereo not given), for which the INHIBITION came out at 54.8%.

Turning to `NC(=O)C1CCN(c2nc3nccc(-c4ccccn4)c3c(=O)[nH]2)CC1`, the INHIBITION is on record as 2.37%.

Turning to `CN(C)CCCNC(=O)c1ccc(Cl)cc1Cl`, the INHIBITION stood at 16%.

Turning to `O=c1c(NCc2ccccn2)c(NCC(O)CN2CCOCC2)c1=O` (stereo not given), the INHIBITION is on record as 50.8%.

On to `O=C(c1cnccn1)N1CCN2C[C@H](Oc3cccnc3)C[C@H]2C1`, for which the INHIBITION worked out at 15.6%.

For `CCCS(=O)(=O)N1C[C@@H](Oc2ncccc2F)[C@H]2OCCC[C@H]21`, the INHIBITION was determined as 30.3%.

`Cc1cnn(CC2CN(Cc3cccc(OC(C)C)c3)CCO2)c1` (stereo not given): the INHIBITION came out at 70.3%.

As for `COCCN1C[C@@H]2COC[C@@H](CC(=O)NCc3cccnc3)[C@@H]2C1`, the INHIBITION came out at 47.4%.

For the molecule `O=C(N[C@@H]1CCN(Cc2cc3ccccc3s2)C[C@H]1O)c1cccnc1`, the INHIBITION came to 22%.

Consider `O=C(CN1CCOC(Cn2cncn2)C1)NC(C1CC1)C1CC1` (stereo not given), for which the INHIBITION is listed as 23.9%.

Take `COCCN(Cc1nccs1)c1nc2c(s1)c(C)nn2C`: the INHIBITION is given as 22%.

Turning to `c1cncc(COCc2n[nH]c3c2CN(Cc2ccco2)C3)c1`, the INHIBITION came to 61.9%.

Consider `Cc1cc(CN2CCN(c3ccnc(-c4ccccc4)n3)CC2)no1`, for which the INHIBITION amounted to 2.29%.

As to `CN(C)CCNC(=O)C1Cc2nc(-c3ccccc3)sc2N1CC1CC1` (stereo not given), the INHIBITION is recorded as 24.3%.

Consider `O=C1CC(c2cccs2)c2cnn(C3CCCC3)c2N1` (stereo not given), for which the INHIBITION is on record as 14.4%.

Regarding `O=C1[C@@H]2CC[C@@H](CN(Cc3nnc(C4CC4)o3)C2)N1Cc1cscn1`, the INHIBITION is on record as -28.4%.

Regarding `COc1ncccc1CN1Cc2nccn2CC(CN2CCCC2)C1` (stereo not given), the INHIBITION came out at 72%.

For `O=C(c1cccnc1)N1CCOC(CCCc2ccccc2)C1` (stereo not given), the INHIBITION amounted to 60.9%.

`CC(C)CCN1CCC2(CCCN(c3nncs3)C2)C1` (stereo not given): the INHIBITION is given as 4.1%.

`CSc1ncccc1C(=O)N1C[C@@H]2CC[C@H]1CN(c1ncccn1)C2`: the INHIBITION is recorded as 15.1%.

Consider `Cc1cccc(-c2noc(CNC(C)Cn3cc(C)cn3)n2)c1` (stereo not given), for which the INHIBITION worked out at 25.4%.

For the molecule `Cc1nc(NC(=O)OC(C)(C)C)sc1C(N)=O`, the INHIBITION is listed as -0.514%.

As to `CC(=O)N1CCC(C(=O)NCc2ncc(-c3ccccc3)o2)CC1`, the INHIBITION was 83.2%.

Regarding `Cc1cncc(CN2CC[C@@](O)(CNC(=O)c3c[nH]cn3)[C@H](O)C2)c1`, the INHIBITION was 32.7%.

For `COCCN1CCCn2c(nc(CNS(C)(=O)=O)cc2=O)C1`, the INHIBITION is given as 25.8%.

On to `O=C(C1CCOCC1)N1CCCC1c1cncc(CN2CCCC2)n1` (stereo not given), for which the INHIBITION turned out to be 41.5%.

Regarding `Cn1ccc(CN2CCC(CN3CCOCC3)CC2)cc1=O`, the INHIBITION was determined as 31.3%.

For `COC(=O)c1ccoc1CN(C)Cc1cc(OC)c(OC)cc1C`, the INHIBITION came to 7.43%.

For `COc1cccc(C(=O)NCCCN2CCc3ccccc3C2)c1OC`, the INHIBITION came out at 25.3%.

For `COCC(=O)N1CC(C(=O)NCC2CC2)C2(CCOCC2)C1` (stereo not given), the INHIBITION was 15.8%.
